# Compounds with a hit are over-represented: about 19% of the library has one in this group of screens.
# DT40 TDP1 CPT: qHTS for Inhibitors of human tyrosyl-DNA phosphodiesterase 1 (TDP1): qHTS in cells in presence of CPT. chicken DT40 Tdp1-/-;hTDP1 cells + 20 nM CPT, ATP luminescence, 48 h. Potency, µM (highest dose often 46.2 µM), for the others: at the highest dose activity change, negative = growth inhibition, actives largely listed as inhibitors. 12% of 420,000 active. AID 686979, 2013; further: nearly all actives have a fitted effect of over 55% in size
#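 Chicken DT40 Tdp1-/- cells complemented with human TDP1, 400 cells/well, exposed to compounds plus 20 nM camptothecin for at least 48 h at 37 C; viability read as ATP content by CellTiter-Glo luminescence.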
# TDP1 block: qHTS Assay for Inhibitors of Tyrosyl-DNA Phosphodiesterase (TDP1); recombinant TDP1, AlphaScreen DNA substrate cleavage; Potency, µM (titrated, usually from 130 µM), without a hit: at the top dose activity change, negative = inhibition, usual class: inhibitors; 0.28% of 350,000 active; Tyrosyl-DNA phosphodiesterase 1 (Homo sapiens), Q9NUW8; AID 485290, 2010; further: nearly all actives have a fitted effect of over 40% in size
# Target sequence (Q9NUW8 whole entry, looked up): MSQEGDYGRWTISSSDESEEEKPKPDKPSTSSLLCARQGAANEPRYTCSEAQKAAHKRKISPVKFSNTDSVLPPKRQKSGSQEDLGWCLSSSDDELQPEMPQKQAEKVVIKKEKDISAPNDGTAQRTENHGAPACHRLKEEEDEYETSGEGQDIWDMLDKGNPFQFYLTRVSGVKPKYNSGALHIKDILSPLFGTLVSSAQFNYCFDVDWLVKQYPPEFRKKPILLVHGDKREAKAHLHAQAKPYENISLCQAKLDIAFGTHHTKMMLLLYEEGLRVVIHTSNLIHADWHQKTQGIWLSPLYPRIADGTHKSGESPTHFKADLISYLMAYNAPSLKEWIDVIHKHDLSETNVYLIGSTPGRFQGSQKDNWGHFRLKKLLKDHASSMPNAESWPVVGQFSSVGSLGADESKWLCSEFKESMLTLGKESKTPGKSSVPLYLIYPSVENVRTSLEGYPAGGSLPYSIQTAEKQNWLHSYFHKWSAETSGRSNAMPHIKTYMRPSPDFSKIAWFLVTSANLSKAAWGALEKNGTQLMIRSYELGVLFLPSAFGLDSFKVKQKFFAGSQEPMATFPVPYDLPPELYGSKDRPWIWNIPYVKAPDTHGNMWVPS
#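 Recombinant E. coli-expressed Tdp1 (1 nM) preincubated with compound 15 min at RT, then 5'-biotin/3'-phosphotyrosine-FITC DNA substrate (15 nM) added for 5 min. AlphaScreen beads (10 ug/ml) added, 10 min RT; tyrosine-FITC cleavage read as signal loss.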
# Gal4-VP16 FLuc: VP16 counterscreen qHTS for inhibitors of ROR gamma transcriptional activity; Drosophila S2 Gal4-VP16 UAS-luciferase, luminescence, 20 h; Potency, µM (doses to about 53.6 µM), for the others: at the highest dose activity, negative = inhibition, hits mostly inhibitors; 3.5% of 310,000 active;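 further: Gal4-VP16 expression switched on by copper sulfate through the metallothionein promoter; nearly all actives have a fitted effect of over 50% in size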
# TDP1 cell noCPT: qHTS for Inhibitors of human tyrosyl-DNA phosphodiesterase 1 (TDP1): qHTS in cells in absence of CPT | DT40 Tdp1-/- hTDP1 cells, no CPT, ATP luminescence, 48 h | Potency, µM (series often up to 46.2 µM), inactives show at the highest dose activity change, negative = growth inhibition, usual class: inhibitors | 15% of 420,000 active | AID 686978, 2013; further: nearly all actives have a fitted effect of over 55% in size
#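 DT40 Tdp1-/-;hTDP1 cells, no CPT (DMSO vehicle only), 400 cells/well; compounds pin-transferred; ≥48 hr, 37 °C; CellTiter-Glo 30 min RT dark, luminescence read.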
# RORgamma inh: qHTS for inhibitors of ROR gamma transcriptional activity | Nuclear receptor ROR-gamma (Mus musculus), P51450 | Drosophila S2 Gal4-RORgamma UAS-luciferase reporter, 20 h | Potency, µM (doses to about 53.6 µM), for inactives: at the highest dose activity change, negative = inhibition, hits mostly inhibitors | 5.4% of 310,000 active | AID 2551, 2010; further: nearly all actives have a fitted effect of over 60% in size
#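 Stably transfected Drosophila Schneider cells are the test system, with ROR gamma fused to Gal4 and luciferase under UAS control; luminescence is read after 20 hr of 700 uM copper sulfate induction at ambient temperature.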
# Starred values were filed as active, the others as inactive; u = inconclusive; x = no result given; ! = repeats disagree; [ ] = remark or other dose. The call rests on the fitted dose curve; in most records, active means well fitted curve in the direction sought with a large enough effect; inconclusive means small, poorly fitted or top-dose-only effect, or another doubt; inactive means no such curve, though single readings can be large; an effect the other way counts as inactive or inconclusive. On the % scale 0 is the no-effect control and ±100 the full control effect; potency means the concentration at half of the fitted maximal effect.
SMILES,DT40 TDP1 CPT,TDP1 block,Gal4-VP16 FLuc,TDP1 cell noCPT,RORgamma inh
O=C(/C=C/c1ccc(Cl)cc1Cl)Nc1cccc(S(=O)(=O)NC2=NCCCCC2)c1,-5%,4%,-12%,u,u
CCn1ncc(C2=NOC(C(=O)Nc3c(C)n(C)n(-c4ccccc4)c3=O)C2)c1C (configuration not stated),-3%,-1%,2%,-3%,-22%
Cc1cc(C)c(S(=O)(=O)Nc2nnc(C3CCCCC3)s2)c(C)c1,-25%,5%,x,12%,x
COc1ccc(Cl)cc1N(CC(=O)NC1CC2CCC1C2)S(=O)(=O)c1ccccc1 (configuration not stated),21µM*,3%,-3%,u,31%
O=c1c(Cl)nc2cc(Cl)ccc2n1CCNc1ncc(C(F)(F)F)cc1Cl,0.52µM*,-2%,5µM*,0.58µM*,11µM*
Cc1ccc(C(=O)NC(=S)NNC(=O)c2ccc([N+](=O)[O-])cc2)cc1,u,x,11µM*,15µM*,u
COc1cccc(Cn2c(=O)c(-c3ccc(Cl)cc3)nc3cnc(N4CCN(C)CC4)nc32)c1,3%,x,-2%,-28%,-3%
CCO[C@@H]1OC(C(=O)N2CCOCC2)=C[C@H](C(C)(C)C)[C@H]1CCCO,-27%,x,x,1%,x
COc1ccccc1C(=O)N/N=C(\C)CC(=O)Nc1ccccn1,4%,-5%,-3%,-1%,u
CC(C)(C)NC(=O)NC(=O)CN1CCN(c2ncc(C(F)(F)F)cc2Cl)CC1,u,4%,-3%,18µM*,-2%
COCCN(CC(=O)Nc1cccc(C)c1C)C(=O)c1ccc2ccccc2n1,u,0%[56.1 µM],x,u,x
COc1cccc(N2C(C(C)=O)=NN(c3ccccc3)C2c2ccc(N3CCOCC3)cc2)c1 (configuration not stated),18µM*,-5%,-8%,16µM*,3%
CCOC(=O)N1CCN(CC(=O)Nc2ccc([N+](=O)[O-])cc2C(=O)Nc2ccccc2F)CC1,21µM*,3%,-3%,9.2µM*,-7%
O=C(O)c1cccc(NC(=O)c2cccc(S(=O)(=O)N3CCCCC3)c2)c1,7%,2%,2%,-8%,-9%
Cc1ccc(O)c(CNc2cnc3ccccc3c2)c1,-20%,x,17%,u,7%[1.91 µM]
COc1ccccc1NC(=S)NCCc1ccc(OC)c(OC)c1,-6%,x,-13%,-21%,u
Cn1nnnc1Sc1ncnc2scc(-c3ccc(C(F)(F)F)cc3)c12,x,6%,x,x,x
CC1CCCN(S(=O)(=O)c2ccc(C(=O)Nc3ccccc3-c3nc4ccccc4[nH]3)cc2)C1 (configuration not stated),18µM*,-3%,-9%,10µM*,-3%
Clc1ccc(-c2ccc(/C=N/Nc3cc(N4CCOCC4)nc(N4CCOCC4)n3)o2)cc1,-93%,8%,12%,16µM*,u
COC(=O)C(Cc1ccccc1)NC(=O)CC(C)CC(=O)Nc1ccc(OC)cc1OC (configuration not stated),-18%,3%,-1%,4%,-7%
COC(=O)c1ccc(Nc2nnc(-c3ccc(C)c(S(=O)(=O)N4CCN(C)CC4)c3)c3ccccc23)cc1,u,x,x,23µM*,x
COc1ccc2c(c1)C1OCCC1C(c1ccco1)N2 (configuration not stated),23µM*,x,x,u,x
CCCNC(=O)Nc1ccc(C)cc1C,-11%,x,-18%,0%,-16%
CCN(CC)S(=O)(=O)c1ccc(N2CCN(c3ccccc3O)CC2)nc1,u,x,-2%,21µM*,u
C/C(NCCCn1ccnc1)=C(\C#N)C(N)=O,-75%,3%,0%,-27%,4%[10 µM]
SMILES,DT40 TDP1 CPT,TDP1 block,Gal4-VP16 FLuc,TDP1 cell noCPT,RORgamma inh
S=c1[nH]nc(-c2ccccc2)c2ccccc12,-18%,-3%,11µM*,u,7.1µM*
CN(C)c1ccc(/C=C/c2ccnc3ccccc23)cc1N,2.8µM*,x,x,2.5µM*,x
CC(C)COc1cccc(C(=O)Nc2ccc(N3CCOCC3)cc2N2CCOCC2)c1,u,1%,x,13µM*,x
CCC(C(=O)N(C)Cc1ccccc1)n1nc(C)c2sc3ccccc3c2c1=O (configuration not stated),u,6%,x,16µM*,x
CCOC(=O)c1c(O)c(Cl)c(C)[nH]c1=O,u,1%,-7%,-13%,-4%
COc1cc(OC)c(N(C)S(=O)(=O)c2cccc(C(=O)NC(C)C3CC4CCC3C4)c2)cc1Cl (configuration not stated),18µM*,1%,0%,23µM*,4%
Cc1nccc(-c2cccc(N/N=C(\C#N)C(=O)c3ccccc3)c2)n1,21µM*,5%,-26%,10µM*,u
Cn1c(SCC(=O)NCc2ccc3c(c2)OCO3)nnc1-c1c[nH]c2ccccc12,1%,5%,-10%,-14%,13%
O=C(Nc1cccnc1)c1cccc(-c2cc3ccccc3oc2=O)c1,34%,-8%,12%[10 µM],-7%,12%
Cc1nc2ccc(Br)cn2c(=O)c1Cl,-24%,5%,2%,-24%,-26%
COc1cccc(C(=O)Nc2ccc(NC(=O)C(C)(C)C)cn2)c1,-21%,2%,8.9µM*,-27%,7.1µM*
O=C1Nc2ccccc2C1=Nc1ccc2[nH]c3ccccc3c2c1,u,x,x,-5%,x
COCC(=O)Nc1cc(C(=O)Nc2ccccc2C)ccc1Cl,-15%,4%,4%,-16%,1%
C[C@H]1CN([C@@H](C)CO)C(=O)c2cc(NC(=O)C3CCCCC3)ccc2O[C@H]1CN(C)S(=O)(=O)c1ccccc1,21µM*,2%,x,u,x
